Test results published in PubChem BioAssay AID1159580 (chemical genetic matrix, 2015).
Out of some 5,500 compounds screened, about 2,000 (36%) were called active. Roughly 18% stayed inconclusive and do not appear here. Rule as the data show it: active = normalized growth mostly below about 0.91 (no sharp cut-off); inconclusive = no clear call, values can overlap the other calls; inactive = mostly above about 0.92. The list shows a part of the results.

Assay: chemical genetic growth profiling, strain panel (AID 1159580);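 also: tested at 20 µM; growth read once vehicle control cultures reached saturation at 30 °C; 1 = growth at the plate median or of vehicle wells; lower values mean less growth of the strain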
Settings: growth OD

Measured: normalized growth

Nc1ccc(N=Nc2ccccc2)c(N)n1
inactive: S. cerevisiae deletion strains, locus YJR075W, strain HOC1, stronger effect = lower value 0.991 | S. cerevisiae deletion strains, locus YKL009W, strain mrt4, stronger effect = lower value 0.933 | S. cerevisiae deletion strains, locus YKL068W, stronger effect = lower value 1.02 | S. cerevisiae deletion strains, locus YKL085W, strain MDH1 (second series), stronger effect = lower value 1.01 | S. cerevisiae deletion strains, locus YKL085W, strain MDH1, stronger effect = lower value 1.01 | S. cerevisiae deletion strains, locus YKL190W, strain CNB1, stronger effect = lower value 1 | S. cerevisiae deletion strains, locus YKR026C, strain gcn3, stronger effect = lower value 0.969 | S. cerevisiae deletion strains, locus YKR091W, strain srl3, stronger effect = lower value 0.959 | S. cerevisiae deletion strains, locus YLR058C, strain SHM2, stronger effect = lower value 1 | S. cerevisiae deletion strains, locus YLR102C, strain apc9, stronger effect = lower value 1.02 | S. cerevisiae deletion strains, locus YLR113W, strain HOG1, stronger effect = lower value 0.997 | S. cerevisiae deletion strains, locus YLR268W, strain sec22, stronger effect = lower value 0.982 | S. cerevisiae deletion strains, locus YLR330W, strain CHS5, stronger effect = lower value 0.992 | S. cerevisiae deletion strains, locus YLR342W, strain FKS1 (second series), stronger effect = lower value 0.916 | S. cerevisiae deletion strains, locus YLR357W, strain rsc2, stronger effect = lower value 1.04 | S. cerevisiae deletion strains, locus YLR370C, strain arc18, stronger effect = lower value 0.946 | S. cerevisiae deletion strains, locus YLR371W, strain rom2, stronger effect = lower value 1.03 | S. cerevisiae deletion strains, locus YLR384C, strain iki3, stronger effect = lower value 0.972 | S. cerevisiae deletion strains, locus YLR418C, strain cdc73, stronger effect = lower value 0.881 | S. cerevisiae deletion strains, locus YML016C, strain PPZ1, stronger effect = lower value 0.987 | S. cerevisiae deletion strains, locus YML032C, strain rad52, stronger effect = lower value 0.938 | S. cerevisiae deletion strains, locus YML124C, strain tub3, stronger effect = lower value 1.02 | S. cerevisiae deletion strains, locus YMR078C, strain ctf18, stronger effect = lower value 1.01 | S. cerevisiae deletion strains, locus YMR125W, strain sto1, stronger effect = lower value 0.962 | S. cerevisiae deletion strains, locus YMR129W, stronger effect = lower value 0.978 | S. cerevisiae deletion strains, locus YMR223W, strain ubp8, stronger effect = lower value 0.92 | S. cerevisiae deletion strains, locus YMR231W, strain pep5, stronger effect = lower value 0.971 | S. cerevisiae deletion strains, locus YMR263W, strain SAP30, stronger effect = lower value 0.927 | S. cerevisiae deletion strains, locus YMR307W, strain GAS1, stronger effect = lower value 1.21 | S. cerevisiae deletion strains, locus YNL067W, strain RPL9B, stronger effect = lower value 0.922 | S. cerevisiae deletion strains, locus YNL128W, strain TEP1, stronger effect = lower value 0.966 | S. cerevisiae deletion strains, locus YNL153C, strain GIM3, stronger effect = lower value 0.975 | S. cerevisiae deletion strains, locus YNL183C, strain NPR1, stronger effect = lower value 0.934 | S. cerevisiae deletion strains, locus YNL233W, strain BNI4, stronger effect = lower value 0.937 | S. cerevisiae deletion strains, locus YNL250W, strain rad50, stronger effect = lower value 1.02 | S. cerevisiae deletion strains, locus YNL271C, strain bni1, stronger effect = lower value 0.995 | S. cerevisiae deletion strains, locus YNL298W, strain CLA4, stronger effect = lower value 0.928 | S. cerevisiae deletion strains, locus YNL322C, strain KRE1 (second series), stronger effect = lower value 1.03 | S. cerevisiae deletion strains, locus YNL322C, strain KRE1, stronger effect = lower value 1.01 | S. cerevisiae deletion strains, locus YNR049C, strain mso1, stronger effect = lower value 0.965 | S. cerevisiae deletion strains, locus YNR052C, strain pop2, stronger effect = lower value 0.936 | S. cerevisiae deletion strains, locus YOL012C, strain htz1 1.24 | S. cerevisiae deletion strains, locus YOL147C, strain pex11, stronger effect = lower value 0.982 | S. cerevisiae deletion strains, locus YOR061W, strain CKA2, stronger effect = lower value 0.995 | S. cerevisiae deletion strains, locus YOR069W, strain VPS5, stronger effect = lower value 0.998 | S. cerevisiae deletion strains, locus YOR080W, strain dia2, stronger effect = lower value 0.967 | S. cerevisiae deletion strains, locus YOR136W, strain idh2, stronger effect = lower value 1.01 | S. cerevisiae deletion strains, locus YOR144C, strain elg1, stronger effect = lower value 1.01 | S. cerevisiae deletion strains, locus YOR184W, strain ser1, stronger effect = lower value 1.02 | S. cerevisiae deletion strains, locus YOR231W, strain MKK1, stronger effect = lower value 0.942 | S. cerevisiae deletion strains, locus YOR316C, strain cot1, stronger effect = lower value 1.02 | S. cerevisiae deletion strains, locus YPL055C, strain LGE1, stronger effect = lower value 0.934 | S. cerevisiae deletion strains, locus YPL106C, strain sse1, stronger effect = lower value 0.978 | S. cerevisiae deletion strains, locus YPL241C, strain CIN2, stronger effect = lower value 0.998 | S. cerevisiae deletion strains, locus YPL256C, strain CLN2, stronger effect = lower value 0.962 | S. cerevisiae deletion strains, locus YPR119W, strain clb2, stronger effect = lower value 1.02 | S. cerevisiae deletion strains, locus YPR141C, strain kar3, stronger effect = lower value 1.04 | S. cerevisiae deletion strains, locus YPR163C, strain tif3, stronger effect = lower value 0.952 | S. cerevisiae deletion strains, locus YPR167C, strain met16, stronger effect = lower value 1.02 | S. cerevisiae deletion strains, strain wtn01, stronger effect = lower value 0.964 | S. cerevisiae strains, strain wild type, stronger effect = lower value 0.987
active: S. cerevisiae deletion strains, locus YKL160W, strain elf1, stronger effect = lower value 0.772 | S. cerevisiae deletion strains, locus YKR001C, strain vps1, stronger effect = lower value 0.885 | S. cerevisiae deletion strains, locus YLL001W, strain dnm1, stronger effect = lower value 0.8 | S. cerevisiae deletion strains, locus YLL026W, stronger effect = lower value 0.825 | S. cerevisiae deletion strains, locus YLL041C, strain sdh2, stronger effect = lower value 0.896 | S. cerevisiae deletion strains, locus YLR027C, strain aat2, stronger effect = lower value 0.802 | S. cerevisiae deletion strains, locus YLR039C, strain RIC1, stronger effect = lower value 0.596 | S. cerevisiae deletion strains, locus YLR221C, strain rsa3, stronger effect = lower value 0.7 | S. cerevisiae deletion strains, locus YLR258W, strain gsy2, stronger effect = lower value 0.771 | S. cerevisiae deletion strains, locus YLR262C, strain YPT6 (second series), stronger effect = lower value 0.351 | S. cerevisiae deletion strains, locus YLR262C, strain YPT6, stronger effect = lower value 0.574 | S. cerevisiae deletion strains, locus YLR320W, strain mms22, stronger effect = lower value 0.429 | S. cerevisiae deletion strains, locus YLR342W, strain FKS1, stronger effect = lower value 0.861 | S. cerevisiae deletion strains, locus YML120C, strain ndi1, stronger effect = lower value 0.79 | S. cerevisiae deletion strains, locus YMR058W, strain fet3, stronger effect = lower value 0.716 | S. cerevisiae deletion strains, locus YMR205C, strain PFK2, stronger effect = lower value 0.568 | S. cerevisiae deletion strains, locus YNL071W, strain lat1, stronger effect = lower value 0.261 | S. cerevisiae deletion strains, locus YNL209W, strain ssb2, stronger effect = lower value 0.791 | S. cerevisiae deletion strains, locus YNL248C, strain rpa49, stronger effect = lower value 0.814 | S. cerevisiae deletion strains, locus YNL307C, strain MCK1, stronger effect = lower value 0.798 | S. cerevisiae deletion strains, locus YOL006C, strain TOP1, stronger effect = lower value 0.332 | S. cerevisiae deletion strains, locus YOR001W, strain rrp6, stronger effect = lower value 0.753 | S. cerevisiae deletion strains, locus YOR070C, strain gyp1, stronger effect = lower value 0.774 | S. cerevisiae deletion strains, locus YOR083W, strain WHI5, stronger effect = lower value 0.784 | S. cerevisiae deletion strains, locus YOR106W, strain vam3, stronger effect = lower value 0.563 | S. cerevisiae deletion strains, locus YOR265W, strain rbl2, stronger effect = lower value 0.903 | S. cerevisiae deletion strains, locus YOR270C, strain vph1, stronger effect = lower value 0.243 | S. cerevisiae deletion strains, locus YOR290C, strain snf2, stronger effect = lower value 0.782 | S. cerevisiae deletion strains, locus YPL051W, strain arl3, stronger effect = lower value 0.554 | S. cerevisiae deletion strains, locus YPL078C, strain atp4, stronger effect = lower value 0.741 | S. cerevisiae deletion strains, locus YPL240C, strain hsp82, stronger effect = lower value 0.849
